Test results published in the supplement of paper PMC6522484.
± gives the standard deviation of the averaged measurements.

Assays:
DLD1 [1] = experiment: cell viability (CellTiter-Glo) relative to plate median (fraction of plate median); higher = more viable cells; settings: 5 µM; treatment time 24 h; reporter: 7TFP
Method in brief: (§1)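 Colorectal cancer cells stably transduced with lentiviral TCF/Wnt firefly luciferase reporters were seeded in 384-well plates and dosed 24 h later with library compounds at a final 5 µM for 24 h. Firefly luciferase or CellTiterGlo luminescence was then read on a Tecan F500 from parallel plates. Signals were normalised per well to the plate median without log transformation, additively in webcellHTS2, and averaged over two independent replicates.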

HCT116 = experiment: as above; settings: 5 µM; treatment time 24 h; reporter: TCF4/Wnt
Method in brief: as §1

SW480 [2] = experiment: as above; settings: 5 µM; treatment time 24 h; reporter: 7TFP
Method in brief: as §1

DLD1 [3] = experiment: TCF/Wnt firefly luciferase reporter signal relative to plate median (fraction of plate median); higher = higher Wnt reporter signal; settings: 5 µM; treatment time 24 h; reporter: 7TFP
Method in brief: as §1

SW480 [4] = experiment: as above; settings: 5 µM; treatment time 24 h; reporter: 7TFP
Method in brief: as §1

SMILES	cell viability (DLD1 [1])	cell viability (HCT116)	cell viability (SW480 [2])	TCF/Wnt firefly luciferase reporter signal (DLD1 [3])	TCF/Wnt firefly luciferase reporter signal (SW480 [4])
CC[C@@]1(O)C(=O)OCc2c1cc1n(c2=O)Cc2cc3cc(O)ccc3nc2-1	1.05 ± 0.071	0.724 ± 0.093	0.999 ± 0.14	0.871 ± 0.1	0.805 ± 0.041
COc1c(O)cc2c(-c3ccccc3)cc(=O)oc2c1OC	0.989 ± 0.016	1.03 ± 0.028	0.977 ± 0.061	1.03	0.977 ± 0.033
O=C1c2c(O)ccc(O)c2C(=O)c2c(NCCNCCO)ccc(NCCNCCO)c21	1.09 ± 0.078	0.635 ± 0.19	0.997 ± 0.018	0.936 ± 0.03	0.436 ± 0.04
COC(=O)c1c(C)c2c(c(C)c1O)OC(=O)c1c(C)c(Cl)c(O)c(Cl)c1O2	0.994 ± 0.037	0.865 ± 0.016	0.9555 ± 0.0078	0.895 ± 0.083	0.933 ± 0.057
CCCCCCCCCCCCCCCCCCCCCCO	1.04 ± 0.076	0.941 ± 0.065	0.97 ± 0.036	0.869 ± 0.032	0.927 ± 0.066
COc1c2ccoc2cc2oc(C)cc(=O)c12	0.967 ± 0.016	0.973 ± 0.12	0.92 ± 0.0042	0.894 ± 0.012	0.986 ± 0.034
O=C1c2ccccc2C(=O)c2c(Cl)cccc21 [Chloro-Anthraquinone]	1.01 ± 0.027	0.993 ± 0.024	0.974 ± 0.017	1.03 ± 0.16	0.944 ± 0.14
O=C1CN(/N=C/c2ccc(-c3ccc([N+](=O)[O-])cc3)o2)C(=O)N1	0.999 ± 0.044	0.9895 ± 0.005	0.97 ± 0.018	1 ± 0.042	1.02 ± 0.014
O=C(O)c1cc(O)c(O)c(O)c1	0.906 ± 0.059	0.955 ± 0.093	1 ± 0.08	1.11 ± 0.17	1.03 ± 0.17
O=c1c(O)c(-c2ccccc2)oc2ccccc12	0.992 ± 0.026	0.961 ± 0.069	1 ± 0.027	1.1 ± 0.16	0.977 ± 0.1
CC1CC2C3CCC4=CC(=O)C=CC4(C)C3(F)C(O)CC2(C)C1C(=O)CO (stereo not given)	0.954 ± 0.033	0.895 ± 0.043	0.939 ± 0.026	1.05	1.04 ± 0.057
NC(=O)c1ccc([N+](=O)[O-])cc1Cl	1.02 ± 0.047	1.1 ± 0.057	1 ± 0.014	0.894 ± 0.19	0.967 ± 0.075
COC(=O)[C@@H]1OC(=O)C2OC23[C@@]1(C)CCC1[C@]2(C)C(C[C@@H](O)[C@]13C)C(C)(C)[C@H](OC(C)=O)C[C@@H]2OC(C)=O (stereo not given in full)	1.01 ± 0.091	1.01 ± 0.014	1.01 ± 0.035	1.1 ± 0.042	1 ± 0.11
CC(C)CCC[C@@H](C)C1CC[C@H]2[C@@H]3CCC4CC(=O)CC[C@]4(C)[C@H]3CC[C@]12C (stereo not given in full)	0.999 ± 0.016	1.01 ± 0.031	1.02 ± 0.021	0.955 ± 0.045	0.97 ± 0.071
CC(=O)N[C@@H](C=O)[C@@H](O)[C@H](O)[C@H](O)CO	1.04 ± 0.021	1.06 ± 0.014	0.945 ± 0.013	1.18 ± 0.035	1.2 ± 0.057
OCCOCCN1CCN(C2=Nc3ccccc3Sc3ccccc32)CC1	1.05 ± 0.094	1 ± 0.15	0.991 ± 0.013	1.03 ± 0.028	1.08 ± 0.014
C[C@](N)(Cc1ccc(O)c(O)c1)C(=O)O	0.981 ± 0.098	0.996 ± 0.062	1.03 ± 0.028	1.04 ± 0.087	1.03 ± 0.12
CC#C[C@]1(O)CC[C@H]2[C@@H]3CCC4=CC(=O)CCC4=C3[C@@H](c3ccc(N(C)C)cc3)C[C@@]21C	0.972 ± 0.023	1.04 ± 0.12	0.931 ± 0.042	0.891 ± 0.05	1.01 ± 0.063
CC(=O)OCC(=O)[C@@]1(O)CC[C@H]2[C@@H]3CCC4=CC(=O)CC[C@]4(C)[C@H]3[C@@H](O)C[C@@]21C	1.04 ± 0.077	1.08 ± 0.057	1.04 ± 0.05	1.05	1.07 ± 0.064
O=c1cc(-c2ccc(O)cc2)oc2cc(O)cc(O)c12	0.982 ± 0.026	1.07 ± 0.028	1.02 ± 0.014	1.105 ± 0.0071	1.03 ± 0.05
c1ccc([C@H]2CN3CCSC3=N2)cc1	1.01	0.943 ± 0.11	1.02 ± 0.048	0.943 ± 0.043	0.947 ± 0.066
CN(C)CCCN1c2ccccc2Sc2ccc(Cl)cc21	1.02 ± 0.054	0.957 ± 0.047	1.09 ± 0.14	0.928 ± 0.12	0.821 ± 0.13
CC(C)=CCC[C@](C)(O)C1CC=C(C)CC1 (stereo not given in full)	1.04 ± 0.063	0.973 ± 0.081	1.1 ± 0.085	1.03 ± 0.014	0.996 ± 0.076
CN(C)[C@@H]1C(O)=C(C(N)=O)C(=O)[C@@]2(O)C(O)=C3C(=O)c4c(O)ccc(Cl)c4[C@@H](O)[C@H]3C[C@@H]12	0.943 ± 0.025	0.96 ± 0.071	0.959 ± 0.0085	0.924 ± 0.067	0.983 ± 0.039
CCCCC[C@H](CC(=O)NO)C(=O)N[C@H](C(=O)N1CCC[C@H]1CO)C(C)C	0.951 ± 0.0042	0.932 ± 0.057	0.9655 ± 0.00071	1 ± 0.05	1.16 ± 0.035
NS(=O)(=O)c1cc2c(cc1Cl)N=C(CSCc1ccccc1)NS2(=O)=O	0.974 ± 0.079	1.08 ± 0.014	0.974 ± 0.066	0.861 ± 0.04	1.03 ± 0.042
CCCCCC1C(=O)CCC1CC(=O)OC (stereo not given)	0.99 ± 0.057	1.03 ± 0.084	1.025 ± 0.0071	1.08 ± 0.05	1.03 ± 0.066
C[C@@H]1O[C@@H](O[C@H]2[C@H](Oc3cc(O)c4c(c3)O[C@H](c3ccc(O)cc3)CC4=O)O[C@H](CO)[C@@H](O)[C@@H]2O)[C@H](O)[C@H](O)[C@H]1O	1.07 ± 0.042	0.916 ± 0.11	0.975 ± 0.02	0.992 ± 0.24	1.01 ± 0.16
N=C(NCCCCCCNC(=N)NC(=N)Nc1ccc(Cl)cc1)NC(=N)Nc1ccc(Cl)cc1	0.952 ± 0.031	1.02 ± 0.11	1.07 ± 0.028	1.07 ± 0.021	0.851 ± 0.052
C=C1C[C@H]2[C@@H]3C=C(C)C4=CC(=O)CC[C@]4(C)[C@H]3CC[C@]2(C)[C@@]1(OC(C)=O)C(C)=O	0.99 ± 0.042	1 ± 0.11	1.01	0.986 ± 0.076	0.902 ± 0.094
